Test results as given in ChEMBL document CHEMBL4513216, “Probing the Open Global Health Chemical Diversity Library for Multistage-Active Starting Points for Next-Generation Antimalarials” (ACS Infect Dis, 2020).
Screen size: about 69,000 compounds; about 8,600 (12%) showed an effect of 50% or more. This is one part of a sample in which strong results are shown more often than they occur.

Each compound was assayed on Plasmodium berghei (assay: Screen against P. berghei liver stage (PbLuc), transformed with Luciferase, at 10uM). Settings: tested at 10 uM.
Type: functional, HepG2

SMILES | INHIBITION
COc1ccccc1OC1CCN(C(=O)c2cccc(O)c2C)CC1 | 19.3%
O=C(CN1CCC(c2nnc(C(F)(F)F)o2)CC1)Nc1cccnc1 | -17.8%
COc1ccc(OC)c(-c2nc(CN(C)Cc3nncn3C)c(C)o2)c1 | 57.8%
Cc1cccc(N2CCN(CCC(=O)NCc3cnc(C)cn3)CC2)c1 | 45.8%
Cc1ccc(CN2CC[C@H]3[C@H](CO[C@H]3CN(C)C)C2)o1 | 13.1%
COc1cccc(C(=O)NC(CC(=O)O)c2cccs2)c1OC (stereo unspecified) | -7.31%
Cc1nn(C)c(N2CCOCC2)c1CNC(C)c1ccccn1 (stereo unspecified) | 36.2%
CN(C)C(=O)COC[C@@H]1CC[C@H]2[C@H](CCN2c2ccccn2)O1 | 11.4%
CCc1c(C)n(C)c2nc3ccccc3n2c1=O | -13.8%
CCOc1ccc(NC(=O)N(C)Cc2cnn(C)c2)c(C)c1 | 11.9%
CCOCC1CN(C(=O)c2ccoc2C)Cc2cnn(C)c21 (stereo unspecified) | 23.3%
O=C(Cn1ccc(=O)cc1)N1C[C@@H]2CC[C@H]1CN(c1ncccn1)C2 | 15.3%
CN(C)C(=O)CN1CCOCC2(C1)CN(c1ncccn1)CCO2 (stereo unspecified) | 11.6%
CCc1ccc(CNc2cc(N3CCCC3CO)ncn2)s1 (stereo unspecified) | 49.1%
Nc1nccc(N2CCC(c3cc(Cc4ccccc4)n[nH]3)CC2)n1 | 78.8%
Cc1nc[nH]c1CN1CCC2(CC1)CC(Nc1ncccn1)CO2 (stereo unspecified) | 27.6%
CS(=O)(=O)c1ccc(C(=O)N2CCCC(n3cncn3)C2)o1 (stereo unspecified) | 21.8%
Cc1cc(CN2CCOC(CN(C)C)C2)no1 (stereo unspecified) | 53.8%
Cc1[nH]c2c(F)cccc2c1CC(=O)NCCCc1csc(N)n1 | 1.24%
CC(C)(C)C1CC(=O)Nc2c1cnn2Cc1ccco1 (stereo unspecified) | -21.7%
N#Cc1ccc(OCC(O)CN2CCC(Cn3cccn3)CC2)cc1 (stereo unspecified) | 5.7%
Cc1cccc(CNC2(CCO)CCOCC2)c1C | 27.3%
CCc1nc(C)cn1C(=O)Nc1ccc(F)cc1 | 78.2%

SMILES | INHIBITION
c1coc(CNCC2Cn3nncc3CO2)c1 (stereo unspecified) | 62.9%
COCCC1COC2(CCN(C(=O)c3ccccc3)CC2)C1 (stereo unspecified) | 40.4%
CCn1cnnc1CNC(=O)N1CCC(C(=O)NC)CC1 | 61.3%
CCn1nc(C)c2nc(C)nc(NCCc3ccc(C)cc3)c21 | 62.7%
Cc1nc2[nH]cnc(NCCN3CCCC3)c-2n1 | 29.7%
NC(=O)C(NCc1ccc(Cl)s1)c1ccccc1 (stereo unspecified) | -22.6%
CN1CCC(N2CC[C@@H]3[C@@H](CCC(=O)N3CCC3=CCCCC3)C2)CC1 | 33.9%
CCN1CCC2(CN(C(C)=O)CC23CCN(CC2CC2)CC3)C1=O (stereo unspecified) | -23.3%
NC(=O)C1CCN(C(=O)CCSCc2ccccc2)CC1 | 17.2875%
CCCN1CCC(CC(=O)N[C@H](C(=O)O)c2cccc(F)c2F)CC1 | 53%
O=c1[nH]c2cn(-c3ccc(Cl)cc3)c(=O)n2[nH]1 | -20.6%
CCN(CCn1cccn1)C(=O)CN1C(=O)OC[C@@H]1c1ccccc1 | 9.63%
CC(=O)N1CCC(Cc2nccnc2-c2c(C)n[nH]c2C)C1 (stereo unspecified) | -14.1%
Cc1cc2c(=O)n3c(nc2s1)CCN(Cc1[nH]cnc1C)CC3 | 54.4%
COc1ccnc(N2CCN(C(=O)COCC(F)(F)F)CC2)n1 | -2.725%
CC(C)NS(=O)(=O)c1cc(C(=O)O)cc(-c2ccccc2C#N)c1 | 53.8%
N#CC1(C(=O)N2CCCN(c3nccs3)CC2)CCCC1 | 7.305%
CCOCC1CN(Cc2ccncc2)Cc2nn(C)cc21 (stereo unspecified) | 29.9%
Cn1cccc1C(=O)N1CCCCC1c1[nH]ncc1S(C)(=O)=O (stereo unspecified) | 4.08%
Cc1nn(-c2ccccc2)c(C)c1-c1ccnc(N2CCCNCC2)n1 | 85.8%
CCNC(=O)CNC(=O)Nc1cccc(Cl)c1SC(F)F | 64.3%
CCNC(=O)c1ccnc(N2CCCC(COc3ccccc3C)C2)c1 (stereo unspecified) | 30.9%
CC1CCN(C(CNC(=O)Cn2cccn2)c2cccs2)CC1 (stereo unspecified) | 32.3%

SMILES | INHIBITION
Cc1ccc2c(c1)CN(C(=O)c1cnc(C)cn1)C(CN(C)C)CO2 (stereo unspecified) | 66.5%
O=C(NCc1cn2c(n1)CN(Cc1nccs1)CC2)C1CCC1 | 11.4%
N#CCCN(C(=O)CN1CCCC1c1ccccc1Cl)c1ccccc1 (stereo unspecified) | 67.1%
CCc1nc(NS(=O)(=O)c2ccc(F)cc2C)no1 | -3.16%
CC(C)n1cc(CN2CCCN(C(=O)c3ccc[nH]3)CC2)cn1 | 52.1%
COCCNC(=O)[C@H]1C[C@H]2OCC[C@H]2N(Cc2ccoc2)C1 | 31.1%
CCn1nnc2c1CCN(S(C)(=O)=O)C2COCc1ccccc1 (stereo unspecified) | -3.51%
Cc1cnc(C(=O)N2C[C@H]3CN(Cc4cccs4)C[C@H]3C2)cn1 | -18.2%
CS(=O)(=O)CC(=O)N1C[C@H]2CCC[C@@]2(COCc2ccccn2)C1 | 25%
Fc1ccc(OC2CCN(CCn3cncn3)CC2)cc1 | -5.69%
CSCC(=O)N1CCCN(c2ccncc2C)CC1 | 49.2%
Cc1noc(CN2CCC(c3ccnn3CCO)CC2)n1 | 49.6%
O=C(c1ccnnc1)N1C[C@H](Oc2ccccn2)[C@H]2OCCC[C@H]21 | -15.9%
O=C1CC[C@H]2[C@H](CCN2C(=O)N2CCCC2)N1Cc1ccncc1 | 41.2%
CCN1CCN(C(=O)CCC2CCN(C(=O)CCSC)CC2)CC1 | 33.5%
CCc1cnc(CN(C)C2CCN(CCn3cc(C#N)cn3)C2)o1 (stereo unspecified) | 52.5%
CCn1ncc2c1C(COC)CN(Cc1ccsc1)C2 (stereo unspecified) | 62.6%
O=C([C@H]1C[C@@H]2CCN(c3cccc(F)c3)C[C@H]2O1)N1CCCC1 | 89.5%
C[C@@H]1CN(Cc2nc(C(N)=O)no2)CC[C@@]1(O)C1CCOCC1 | 59.1%
O=C(c1ccccc1)N1CCC[C@]2(C[C@@H](OCc3ccncc3)CO2)C1 | -13.7%
COC(=O)[C@H](CCSC)NC(=O)Cn1ccc2c(Cl)cccc21 | 25%
Cc1nc2c(c(NCc3cc4ccccc4s3)n1)CCNCC2 | 46.1%
N#Cc1ccc(CN2CCC(CN3CCOCC3)C2)cc1 (stereo unspecified) | -11.9%

SMILES | INHIBITION
COc1ccc(Br)c(C(=O)NC(CC(=O)O)c2cccs2)c1 (stereo unspecified) | 33.8%
N#Cc1cccc(NC(=O)CCn2nc(-c3cccs3)oc2=O)c1 | 38.8%
CN(C)C1(CNc2ncc(Br)cn2)CCOCC1 | 27.8%
O=C(NC1CC1)[C@@H]1C[C@@H]2CCN(Cc3ccoc3)C[C@@H]2O1 | 49.4%
O=C(NCCc1coc(-c2ccc(F)cc2)n1)NC1CCC(O)CC1 (stereo unspecified) | 54.6%
Cc1nn(C)c(C)c1C1CCCN1CC(=O)Nc1ccc(Cl)cn1 (stereo unspecified) | -48.4%
CC(Cn1cncn1)NC(=O)Nc1ccc(F)cc1OCC1CC1 (stereo unspecified) | -21.1%
Nc1no[n+]([O-])c1C(=O)NCc1cccnc1 | 42.8%
CCCc1nc(N(C)Cc2ccco2)c2c(n1)c(C)nn2CC | -6.42%
Cc1noc2nc(C3CCCN(Cc4cccnc4)C3)cc(C(F)F)c12 (stereo unspecified) | 41.2%
Cc1cc(C)cc(N(CCC#N)C(=O)CN2CCCC2c2cccs2)c1 (stereo unspecified) | 6.54%
OCCC[C@@H]1CN(c2ncc(Cl)cc2Cl)CC[C@@H]1N1CCOCC1 | 1.93%
O=C(NC1CCC1)[C@@H]1C[C@@H]2CCN(Cc3cccs3)C[C@@H]2O1 | 50%
COC(=O)C(C)(C)NC(=O)C1CC(=O)N(CC(C)C)C1 (stereo unspecified) | -22.1%
Cc1nc(C)c(C(=O)NCCNc2ncccc2C(F)(F)F)s1 | -36.3%
O=C(c1ccco1)N1C[C@H]2CCCN(Cc3ccoc3)[C@H]2C1 | 44.3%
CCc1cc(N2CC(N3CCCCC3C)C2)n2nccc2n1 (stereo unspecified) | 12.8%
Cc1noc([C@H]2C[C@@H]3CCN(CC4CC4)C[C@H]3O2)n1 | -5.29%
CN(C)C(=O)c1cc2ncc(C(=O)NC3CCCC3)cc2n1C | -71.5%
COCC(=O)N1CCc2c(nnn2C)C1COCCN1CCCC1 (stereo unspecified) | 29%
O=C1COC2(COCCN(Cc3ccsc3)C2)CN1c1ccoc1 (stereo unspecified) | 12.4%
COCC(O)CN(C)C(=O)NCc1ccc(-c2ccn[nH]2)cc1 (stereo unspecified) | 51.7%
Cc1cccc(N2CCc3ncc(CNc4ccccn4)n3CC2)n1 | -26.1%

SMILES | INHIBITION
Cc1noc(C)c1-c1cccc(C2CN(CC(=O)N(C)C)CCO2)n1 (stereo unspecified) | 24.35%
O=C(CN1CCOC1=O)N(Cc1ccccc1)Cc1nccs1 | 22.1%
CCn1ccnc1CNC1CC(=O)N(CCc2cccc(Cl)c2)C1 (stereo unspecified) | -6.39%
CC(C)CN1CCc2[nH]cnc2C12CCN(C(=O)c1cccnc1)CC2 | 16.6%
COc1cccc(CC2CCCN2CC(N)=O)c1 (stereo unspecified) | 35%
Cc1nccn1CCNC(=O)C1(C)CC(c2ccccc2)=NO1 (stereo unspecified) | -1.16%
O=C(NCC1CCCO1)c1coc(Cn2cnc3ccccc32)n1 (stereo unspecified) | 69.1%
NC(=O)CN1C[C@@H](c2ccccc2F)[C@@]2(CCCCC(=O)N2)C1 | 21.95%
Cc1cc(NC(=O)N2CCOC(C(N)=O)C2)ccc1Br (stereo unspecified) | -62.8%
O=C1NC2(CCNCC2)CC1c1ccncc1 (stereo unspecified) | 33.4%
OCc1c(Cl)ncn1-c1ccccc1 | 46.4%
O=C(CC1Cn2ncnc2NC1=O)Nc1ccccc1 (stereo unspecified) | -46.2%
Cc1cn(Cc2ccccc2)nc1N | 24.8%
CN1CCc2c(C#N)c(NCCCN3CCOCC3)n3cnnc3c2C1 | 3.95%
CC(C)c1noc(CCCC(=O)Nc2cccc(F)c2)n1 | 27%
O=C(NCc1cc2ccccc2[nH]1)C1CCCN(C(=O)N2CCCC2)C1 (stereo unspecified) | 3.87%
NC(=O)C1CCN(C(=O)CCCc2nnc(-c3ccccc3)o2)C1 (stereo unspecified) | 14.4%
CCN(CC)C(=O)Cn1ccc2cc(NC(=O)C3CC3)ccc21 | 52.7%
Cc1ccc(C(=O)N2CCN(C)C3(CCC(=O)N(C)CC3)C2)c(F)c1 (stereo unspecified) | 15.8%
